Test results as given in PMC11006913.
Numbering of substitutions follows the chain as printed.

Tests used:
Experiment in all cases: PBM; 200 nM protein, PBS
Settings in all cases: dsDNA, one strand shown
SIX6 [1] = biological target: T1, SIX6 (Homo sapiens, UniProt O95475 114-200, L167I)
T1 sequence: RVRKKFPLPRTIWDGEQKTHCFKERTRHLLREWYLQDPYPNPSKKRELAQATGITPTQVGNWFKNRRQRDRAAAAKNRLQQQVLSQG

SIX6 [2] = biological target: T2, SIX6 (Homo sapiens, UniProt O95475 114-200, L143V)
T2 sequence: T1 sequence with L30V, I54L

SIX6 [3] = biological target: T3, SIX6 (Homo sapiens, UniProt O95475 114-200, H141N)
T3 sequence: T1 sequence with H28N, I54L

SIX6 [4] = biological target: T4, SIX6 (Homo sapiens, UniProt O95475 114-200, T165P)
T4 sequence: T1 sequence with T52P, I54L

SIX6 [5] = biological target: T5, SIX6 (Homo sapiens, UniProt O95475 114-200, L167M)
T5 sequence: T1 sequence with I54M

SIX6 [6] = biological target: T6, SIX6 (Homo sapiens, UniProt O95475 114-200, L143M)
T6 sequence: T1 sequence with L30M, I54L

SIX6 [7] = biological target: T7, SIX6 (Homo sapiens, UniProt O95475 114-200, L143I)
T7 sequence: T1 sequence with L30I, I54L

SIX6 [8] = biological target: T8, SIX6 (Homo sapiens, UniProt O95475 114-200, T165G)
T8 sequence: T1 sequence with T52G, I54L

SIX6 [9] = biological target: T9, SIX6 (Homo sapiens, UniProt O95475 114-200, T139Q)
T9 sequence: T1 sequence with T26Q, I54L

SIX6 [10] = biological target: T10, SIX6 (Homo sapiens, UniProt O95475 114-200, T165A)
T10 sequence: T1 sequence with T52A, I54L

SIX6 [11] = biological target: T11, SIX6 (Homo sapiens, UniProt O95475 114-200, L167V)
T11 sequence: T1 sequence with I54V

SIX6 [12] = biological target: T12, SIX6 (Homo sapiens, UniProt O95475 114-200)
T12 sequence: T1 sequence with I54L

SIX6 [13] = biological target: T13, SIX6 (Homo sapiens, UniProt O95475 114-200, T165I)
T13 sequence: T1 sequence with T52I, I54L

Sequence	binding signal (SIX6 [1])	binding signal (SIX6 [2])	binding signal (SIX6 [3])	binding signal (SIX6 [4])	binding signal (SIX6 [5])	binding signal (SIX6 [6])	binding signal (SIX6 [7])	binding signal (SIX6 [8])	binding signal (SIX6 [9])	binding signal (SIX6 [10])	binding signal (SIX6 [11])	binding signal (SIX6 [12])	binding signal (SIX6 [13])
GTATGATA	11 upbm affinity estimate (log intensity, higher = more binding, comparable within an allelic series)	10.5 upbm affinity estimate (log intensity, higher = more binding, comparable within an allelic series)	11.1 upbm affinity estimate (log intensity, higher = more binding, comparable within an allelic series)	10.1 upbm affinity estimate (log intensity, higher = more binding, comparable within an allelic series)	10.6 upbm affinity estimate (log intensity, higher = more binding, comparable within an allelic series)	11 upbm affinity estimate (log intensity, higher = more binding, comparable within an allelic series)	10.5 upbm affinity estimate (log intensity, higher = more binding, comparable within an allelic series)	11.2 upbm affinity estimate (log intensity, higher = more binding, comparable within an allelic series)	11.2 upbm affinity estimate (log intensity, higher = more binding, comparable within an allelic series)	11 upbm affinity estimate (log intensity, higher = more binding, comparable within an allelic series)	10.9 upbm affinity estimate (log intensity, higher = more binding, comparable within an allelic series)	11 upbm affinity estimate (log intensity, higher = more binding, comparable within an allelic series)	10.9 upbm affinity estimate (log intensity, higher = more binding, comparable within an allelic series)
GCGCTGCC	8.75 upbm affinity estimate (log intensity, higher = more binding, comparable within an allelic series)	8.74 upbm affinity estimate (log intensity, higher = more binding, comparable within an allelic series)	8.81 upbm affinity estimate (log intensity, higher = more binding, comparable within an allelic series)	8.85 upbm affinity estimate (log intensity, higher = more binding, comparable within an allelic series)	8.8 upbm affinity estimate (log intensity, higher = more binding, comparable within an allelic series)	8.76 upbm affinity estimate (log intensity, higher = more binding, comparable within an allelic series)	8.77 upbm affinity estimate (log intensity, higher = more binding, comparable within an allelic series)	8.82 upbm affinity estimate (log intensity, higher = more binding, comparable within an allelic series)	8.75 upbm affinity estimate (log intensity, higher = more binding, comparable within an allelic series)	8.8 upbm affinity estimate (log intensity, higher = more binding, comparable within an allelic series)	8.69 upbm affinity estimate (log intensity, higher = more binding, comparable within an allelic series)	8.71 upbm affinity estimate (log intensity, higher = more binding, comparable within an allelic series)	8.78 upbm affinity estimate (log intensity, higher = more binding, comparable within an allelic series)
AAGTGCGC	8.9 upbm affinity estimate (log intensity, higher = more binding, comparable within an allelic series)	9.07 upbm affinity estimate (log intensity, higher = more binding, comparable within an allelic series)	8.88 upbm affinity estimate (log intensity, higher = more binding, comparable within an allelic series)	9.2 upbm affinity estimate (log intensity, higher = more binding, comparable within an allelic series)	9.05 upbm affinity estimate (log intensity, higher = more binding, comparable within an allelic series)	9.11 upbm affinity estimate (log intensity, higher = more binding, comparable within an allelic series)	9.08 upbm affinity estimate (log intensity, higher = more binding, comparable within an allelic series)	9 upbm affinity estimate (log intensity, higher = more binding, comparable within an allelic series)	9.05 upbm affinity estimate (log intensity, higher = more binding, comparable within an allelic series)	8.96 upbm affinity estimate (log intensity, higher = more binding, comparable within an allelic series)	8.99 upbm affinity estimate (log intensity, higher = more binding, comparable within an allelic series)	9.04 upbm affinity estimate (log intensity, higher = more binding, comparable within an allelic series)	9.04 upbm affinity estimate (log intensity, higher = more binding, comparable within an allelic series)
ATATCCCC	10.9 upbm affinity estimate (log intensity, higher = more binding, comparable within an allelic series)	10.3 upbm affinity estimate (log intensity, higher = more binding, comparable within an allelic series)	10.9 upbm affinity estimate (log intensity, higher = more binding, comparable within an allelic series)	9.7 upbm affinity estimate (log intensity, higher = more binding, comparable within an allelic series)	10.9 upbm affinity estimate (log intensity, higher = more binding, comparable within an allelic series)	10.9 upbm affinity estimate (log intensity, higher = more binding, comparable within an allelic series)	10.3 upbm affinity estimate (log intensity, higher = more binding, comparable within an allelic series)	10.9 upbm affinity estimate (log intensity, higher = more binding, comparable within an allelic series)	10.9 upbm affinity estimate (log intensity, higher = more binding, comparable within an allelic series)	10.8 upbm affinity estimate (log intensity, higher = more binding, comparable within an allelic series)	10.7 upbm affinity estimate (log intensity, higher = more binding, comparable within an allelic series)	10.9 upbm affinity estimate (log intensity, higher = more binding, comparable within an allelic series)	10.9 upbm affinity estimate (log intensity, higher = more binding, comparable within an allelic series)
TGTATCAA	11.2 upbm affinity estimate (log intensity, higher = more binding, comparable within an allelic series)	10.4 upbm affinity estimate (log intensity, higher = more binding, comparable within an allelic series)	11.2 upbm affinity estimate (log intensity, higher = more binding, comparable within an allelic series)	9.94 upbm affinity estimate (log intensity, higher = more binding, comparable within an allelic series)	10.7 upbm affinity estimate (log intensity, higher = more binding, comparable within an allelic series)	11 upbm affinity estimate (log intensity, higher = more binding, comparable within an allelic series)	10.4 upbm affinity estimate (log intensity, higher = more binding, comparable within an allelic series)	11.3 upbm affinity estimate (log intensity, higher = more binding, comparable within an allelic series)	11.2 upbm affinity estimate (log intensity, higher = more binding, comparable within an allelic series)	11.3 upbm affinity estimate (log intensity, higher = more binding, comparable within an allelic series)	11 upbm affinity estimate (log intensity, higher = more binding, comparable within an allelic series)	11.1 upbm affinity estimate (log intensity, higher = more binding, comparable within an allelic series)	11.1 upbm affinity estimate (log intensity, higher = more binding, comparable within an allelic series)
ATGATACA	11.3 upbm affinity estimate (log intensity, higher = more binding, comparable within an allelic series)	10.5 upbm affinity estimate (log intensity, higher = more binding, comparable within an allelic series)	11.3 upbm affinity estimate (log intensity, higher = more binding, comparable within an allelic series)	9.98 upbm affinity estimate (log intensity, higher = more binding, comparable within an allelic series)	10.8 upbm affinity estimate (log intensity, higher = more binding, comparable within an allelic series)	11.1 upbm affinity estimate (log intensity, higher = more binding, comparable within an allelic series)	10.5 upbm affinity estimate (log intensity, higher = more binding, comparable within an allelic series)	11.3 upbm affinity estimate (log intensity, higher = more binding, comparable within an allelic series)	11.2 upbm affinity estimate (log intensity, higher = more binding, comparable within an allelic series)	11.2 upbm affinity estimate (log intensity, higher = more binding, comparable within an allelic series)	11.1 upbm affinity estimate (log intensity, higher = more binding, comparable within an allelic series)	11.1 upbm affinity estimate (log intensity, higher = more binding, comparable within an allelic series)	11.1 upbm affinity estimate (log intensity, higher = more binding, comparable within an allelic series)
